Compound activity as filed in PubChem.
An excerpt weighted towards active compounds, which were near 17% of everything screened.
HepG2 tox: kills HepG2 cells in TGF-b inhibitor counter-screen; HepG2 CAGA-GFP viability, ATP luminescence, 18 h; Potency, µM (titrated, usually from 46.1 µM), for inactives: at the highest dose activity change, negative = cytotoxicity, actives largely listed as cytotoxic; 0.76% of 410,000 active; AID 588856
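CellTiter-Glo luminescence gave cytotoxicity after 18 hours at 37 degrees C. The cells were HepG2 CAGA-GFP in 1% FBS DMEM, stimulated with 500 pg/mL TGF-beta after compound addition. %Activity was normalised to no-cell wells (complete cell-killing) and DMSO (no toxicity), and curves were fitted and classified.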
TDP1 cell CPT: DT40-hTDP1 cell growth loss with CPT | AID 686979 | 12% of 420,000 active | Potency, µM (titrated, usually from 46.2 µM), for inactives: top-dose activity change, negative = growth inhibition, most hits filed as inhibitors | chicken DT40 Tdp1-/-;hTDP1 cells + 20 nM CPT, ATP luminescence, 48 h; also: % is scaled to controls: 0 for no effect and ±100 for the full control effect; nearly all actives have a fitted effect of over 55% in size
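Chicken DT40 Tdp1-/- cells complemented with human TDP1, 400 cells/well, exposed to compounds plus 20 nM camptothecin for at least 48 h at 37 C; viability read as ATP content by CellTiter-Glo luminescence.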
ATXN2 expr inh: inhibitors of ATXN2 expression; 0.72% of 360,000 active; HEK-293 ATXN2-luciferase reporter, luminescence, 24 h; Potency, µM (series often up to 57 µM), without a hit: at the highest dose activity change, negative = inhibition, actives largely listed as inhibitors; also: % is scaled to controls: 0 for no effect and ±100 for the full control effect; nearly all actives have a fitted effect of over 55% in size
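qHTS (up to 57 uM final) was run with 24 h compound exposure of reporter cells at 37 °C. Each well was multiplexed: SteadyGlo luminescence measured ATXN2-luciferase expression after a fluorogenic Gly-Phe-AFC viability readout (25 uM final).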
TDP1 cell noCPT: qHTS for Inhibitors of human tyrosyl-DNA phosphodiesterase 1 (TDP1): qHTS in cells in absence of CPT; DT40 Tdp1-/- hTDP1 cells, no CPT, ATP luminescence, 48 h; Potency, µM (series often up to 46.2 µM), inactives show top-dose activity change, negative = growth inhibition, actives largely listed as inhibitors; 15% of 420,000 active; AID 686978, 2013; also: % is scaled to controls: 0 for no effect and ±100 for the full control effect; nearly all actives have a fitted effect of over 55% in size
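Chicken DT40 Tdp1-/- cells complemented with human TDP1, screened without camptothecin (DMSO vehicle only), 400 cells/well. Compounds pin-transferred, cells incubated at 37 °C for at least 48 hr. Growth read as ATP-dependent luminescence (CellTiter-Glo, 30 min at RT).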
S2 tox: reduces viability in counter-screen for ATXN expression inhibitors; S2 cells (HEK-293 line with an ATXN2-luciferase reporter) viability, CellTiter-Fluor protease fluorescence, 24 h; Potency, µM (highest dose often 56.7 µM), usual class: cytotoxic; 0.49% of 400,000 active; also: nearly all actives have a fitted effect of over 40% in size
TGFb inhibitor: inhibitors of TGF-b signaling; HepG2 CAGA-GFP TGF-b/SMAD3 reporter, GFP fluorescence, 18 h; TGF-beta stimulated, 500 pg/mL final; Potency, µM (top dose mostly 46.1 µM), inactives show at the highest dose activity, negative = inhibition, hits mostly inhibitors; 1.2% of 410,000 active; also: % is scaled to controls: 0 for no effect and ±100 for the full control effect; nearly all actives have a fitted effect of over 65% in size
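HEPG2 CAGA-GFP, 1000 cells/well; 2 h settle, 37 C; cpd via pin tool; TGF-b 500 pg/mL final; 18 h, 37 C; GFP imaging ex488/em500-530; %Activity normalised to -TGF-b and +DMSO controls; CRC fit, curve class.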
An asterisk follows results filed as active; ! = not confirmed by another sample. Calls follow the shape of the dose curve; as a rule, active = well fitted curve in the direction sought with a large enough effect; inconclusive = small, poorly fitted or top-dose-only effect, or another doubt; inactive = no such curve, though single readings can be large; an effect the other way counts as inactive or inconclusive. Potency is read from the fitted curve at half-maximal effect.

For COc1cc(CN2CC(=O)N(c3cc(Cl)ccc3C)C2=S)cc(OC)c1OC the results were HepG2 tox -32.1%, TDP1 cell CPT 20.6µM*, TDP1 cell noCPT 20.6µM*, S2 tox inconclusive and TGFb inhibitor inconclusive.
For C=CCn1c(COc2cc(C)ccc2C(C)C)nnc1SCC(=O)c1c(N)n(C)c(=O)n(C)c1=O the results were HepG2 tox 0.8%, TDP1 cell CPT inconclusive, ATXN2 expr inh -21.4%, TDP1 cell noCPT 23.1µM*, S2 tox inactive and TGFb inhibitor -1.8%.
CCSc1ncc(Cl)c(C(=O)N(Cc2ccccc2)c2ccc(OC)cc2)n1 was read as HepG2 tox -26.8%, TDP1 cell CPT inconclusive and TDP1 cell noCPT 5.8µM*.
`CCCCCCN1C[C@@H](O)[C@H](n2cc(C3CC3)nn2)C[C@@H]1c1ccc(Cl)cc1` gave HepG2 tox 15.8µM*, TDP1 cell CPT 25.9µM*, ATXN2 expr inh inconclusive, TDP1 cell noCPT inconclusive, S2 tox inconclusive and TGFb inhibitor inconclusive.
For C=C1SC(=Nc2c(C)cc(C)cc2C)N(C(=O)c2sc3ccccc3c2Cl)C12CCCCC2 the results were HepG2 tox -1.0%, TDP1 cell CPT inconclusive, TDP1 cell noCPT 20.6µM*, S2 tox inactive and TGFb inhibitor -20.3%.
`NC(=O)N/N=C/c1c(Sc2nnnn2-c2ccccc2)nc2ccccn2c1=O` gave HepG2 tox -33.9%, TDP1 cell CPT 2.91µM*, TDP1 cell noCPT 2.59µM*, S2 tox inconclusive and TGFb inhibitor inconclusive.
`OC(CNCCN1CCNCC1)Cc1ccccc1` (centres undefined) gave HepG2 tox -8.6%, TDP1 cell CPT -0.2%, ATXN2 expr inh 4.8%, TDP1 cell noCPT -7.2%, S2 tox inactive and TGFb inhibitor -16.6%.
Screening COc1ccc(C(=O)NC2CC(C)(C)Cc3c2cnn3-c2ccccc2C)c(OC)c1OC (centres undefined) returned HepG2 tox 0.0%, TDP1 cell CPT 23.1µM*, ATXN2 expr inh 3.5%, TDP1 cell noCPT 16.4µM*, S2 tox inactive and TGFb inhibitor -11.1%.
CCOC(=O)c1ccc(OCC2c3cc(OC)c(OC)cc3CCN2C(=O)c2ccc(S(=O)(=O)N3CCCC3)cc2)cc1 (centres undefined) was read as HepG2 tox -12.5%, TDP1 cell CPT inconclusive, ATXN2 expr inh 1.0%, TDP1 cell noCPT inconclusive, S2 tox inactive and TGFb inhibitor 0.6%.
`CCn1c(CNC(=O)COc2ccc(C(C)C)cc2)nnc1SCC(=O)Nc1ccccc1C(C)C` gave HepG2 tox -29.9%, TDP1 cell CPT 16.4µM*, ATXN2 expr inh -25.8%, TDP1 cell noCPT 16.4µM*, S2 tox inactive and TGFb inhibitor -29.2%.
CSc1ccc(CN2CCN(Cc3ccc([N+](=O)[O-])cc3)CC2)cc1 was read as HepG2 tox -1.5%, TDP1 cell CPT inconclusive, ATXN2 expr inh -12.6%, TDP1 cell noCPT 20.6µM*, S2 tox inconclusive and TGFb inhibitor 0.0%.
`Cc1ccc(F)c(NC(=O)Nc2ccc3snnc3c2)c1` gave HepG2 tox -27.0%, TDP1 cell CPT 20.6µM*, ATXN2 expr inh 11.9%, TDP1 cell noCPT 20.6µM*, S2 tox inactive and TGFb inhibitor -27.5%.
For CCOC(=O)C1CN(S(=O)(=O)c2ccc(C)cc2)c2ccccc2O1 (centres undefined) the results were HepG2 tox -1.4%, TDP1 cell CPT -1.1%, ATXN2 expr inh 2.8%, TDP1 cell noCPT -19.8%, S2 tox inactive and TGFb inhibitor -6.6%.
For CCCCCCCCCCCCN1[C@@H](CC(C)=O)c2cc(F)ccc2S1(=O)=O the results were HepG2 tox -62.2%, TDP1 cell CPT inconclusive, ATXN2 expr inh 7.8%, TDP1 cell noCPT inconclusive, S2 tox inactive and TGFb inhibitor -23.4%.
